# Source: PubChem BioAssay (NCATS)
# Records with an inconclusive call do not appear. Where a call stands in place of a potency, no number is given. Calls of active or inactive are those of the source. Unless noted, the call rests on the fitted dose curve; in most records, active means well fitted curve in the direction sought with a large enough effect; inconclusive means small, poorly fitted or top-dose-only effect, or another doubt; inactive means no such curve, though single readings can be large; an effect the other way counts as inactive or inconclusive.
# Columns and labels:
# [1] = NCATS anti-infectives library activity on HEK293 viability as a counter-qHTS vs the C. elegans viability qHTS (AID 1745854);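 further: HEK293 cells exposed to compounds for 24 hr before the viability read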
# Outline: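 HEK293 cells (1,500/well) exposed 24 hr at 37C to 1:5 titrations, up to 41.7 uM final; counter-screen to a C. elegans viability qHTS. Viability by CellTiter-Glo luminescence after 10 min at room temperature; digitonin as control.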
# [2] = target: Glutathione peroxidase 1 (Homo sapiens) (UniProt P07203); experiment: Primary qHTS Assay for Inhibitors of Recombinant Selenoprotein Glutathione Peroxidase 1 (GPX1) (AID 1845191); further: nearly all actives have a fitted effect of over 65% in size
# Glutathione peroxidase 1 (Homo sapiens), sequence (P07203 whole entry, looked up): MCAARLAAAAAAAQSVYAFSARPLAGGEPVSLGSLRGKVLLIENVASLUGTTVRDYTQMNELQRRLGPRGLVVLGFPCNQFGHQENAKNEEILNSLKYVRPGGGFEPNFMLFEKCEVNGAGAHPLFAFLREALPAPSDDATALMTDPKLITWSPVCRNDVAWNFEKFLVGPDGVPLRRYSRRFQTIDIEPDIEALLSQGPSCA
# Outline: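 GR-coupled assay: compounds preincubated 30 min at room temperature with GPX1, then reaction started with CHP; final 10 nM GPX1, 1 mM GSH, 0.5 mM CHP, 0.5 mM NADPH, 100 nM GR, 0.01% BSA, pH 7.5 Tris buffer. NADPH fluorescence (340/450 nm) read at 0 and 15 min.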
# [3] = target: Phospholipid hydroperoxide glutathione peroxidase GPX4 (Homo sapiens) (UniProt P36969); experiment: Primary qHTS Assay for Inhibitors of Recombinant Selenoprotein Glutathione Peroxidase 4 (GPX4) (AID 1845192); further: nearly all actives have a fitted effect of over 65% in size
# Phospholipid hydroperoxide glutathione peroxidase GPX4 (Homo sapiens), sequence (P36969 whole entry, looked up): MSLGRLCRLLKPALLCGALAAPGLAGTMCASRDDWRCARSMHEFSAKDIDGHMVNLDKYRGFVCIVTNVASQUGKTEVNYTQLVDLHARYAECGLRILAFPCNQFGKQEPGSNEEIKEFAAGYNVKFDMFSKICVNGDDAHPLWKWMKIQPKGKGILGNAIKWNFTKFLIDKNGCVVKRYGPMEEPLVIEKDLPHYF
# Outline: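 GR-coupled assay: recombinant GPX4 preincubated 30 min with compound at room temperature; final 200 nM GPX4, 1 mM GSH, 0.5 mM cumene hydroperoxide, 0.5 mM NADPH, 100 nM GR, 0.01% BSA, pH 7.5 Tris. NADPH fluorescence (340/450 nm) read at 0 and 15 min.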
# [4] = target: Metallo-beta-lactamase type 2 (Klebsiella pneumoniae) (UniProt C7C422); experiment: qHTS to identify inhibitors of the New Delhi Metallo-beta-lactamase (NDM): assay validation screen against the NCATS LOPAC Collection (AID 1794843);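 further: nitrocefin turnover by NDM-1 measured as 485 nm absorbance at plateau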
# Metallo-beta-lactamase type 2 (Klebsiella pneumoniae), sequence (C7C422 whole entry, looked up): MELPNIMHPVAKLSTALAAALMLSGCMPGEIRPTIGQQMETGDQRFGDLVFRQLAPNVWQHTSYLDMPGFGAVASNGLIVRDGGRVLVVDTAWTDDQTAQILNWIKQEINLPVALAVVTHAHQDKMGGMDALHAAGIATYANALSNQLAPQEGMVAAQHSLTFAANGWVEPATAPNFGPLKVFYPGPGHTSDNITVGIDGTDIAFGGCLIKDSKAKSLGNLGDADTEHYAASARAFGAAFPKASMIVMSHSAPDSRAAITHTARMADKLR
# Outline: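 NDM-1 at 2 nM final in 50 mM HEPES pH 7.0, 1 uM ZnSO4, 0.01% Tween20, preincubated with LOPAC compounds pinned in DMSO; 50 uM nitrocefin (stock) added. Hydrolysis read as absorbance at 485 nm in the plateau phase.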
# [5] = target: Luciferin 4-monooxygenase (Photinus pyralis) (UniProt P08659); experiment: Primary firefly luciferase (FLuc) qHTS assay for identification of artifact compounds. (AID 1845220); further: nearly all actives have a fitted effect of over 60% in size; further: potency means the concentration at half of the fitted maximal effect
# Outline: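 D-luciferin and ATP (10 uM each, final) in Tris acetate buffer pH 7.6 were incubated with compounds for 15 min at room temperature. The reaction was started with 10 nM Photinus pyralis luciferase and luminescence read after 5 min. Percent inhibition was fitted to a 4-parameter Hill equation.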
# [6] = Primary fluorescence-based thiol-reactive (MSTI) qHTS assay for identification of artifact compounds. (AID 1845221); further: nearly all actives have a fitted effect of over 65% in size; further: potency means the concentration at half of the fitted maximal effect
# Outline: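 A multi-concentration qHTS design tested compounds against 4 uM MSTI, pH 7.4 phosphate-buffered saline. Plates were protected from light for 1 h at room temperature before imaging fluorescence.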
# [7] = tested on: Nanoluciferase (engineered Oplophorus gracilirostris luciferase); experiment: Primary Nanoluciferase (NLuc) qHTS assay for identification of artifact compounds. (AID 1845222)
# Outline: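 Diluted conditioned medium from NLuc-expressing S16 cells treated with compounds for 15 min at room temperature, then Nano-Glo substrate added; luminescence read after 5 min. Percent inhibition versus no-enzyme and DMSO controls fitted to 4-parameter Hill equation.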
# [8] = Primary redox qHTS assay for identification of artifact compounds. (AID 1845223)
# Outline: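 Amplex Red (25 uM) and HRP (250 mU/mL) in HBSS, with compounds for 15 min, then 250 uM DTT for 30 min, room temperature, dark. Fluorescence 525/598 nm read; normalized to DMSO and 10 uM DA3003; Hill fit.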
# [9] = target: Catechol O-methyltransferase (Homo sapiens) (UniProt P21964); experiment: Confirmatory Screen for Target Class Profiling of Small Molecule Inhibitors of Methyltransferases (AID 1745852; calls by dose curve); settings: MTase-Glo luminescence, SAH detection, recombinant enzyme; measured here: COMT max response; stronger effect = lower value
# Catechol O-methyltransferase (Homo sapiens), sequence (P21964 whole entry, looked up): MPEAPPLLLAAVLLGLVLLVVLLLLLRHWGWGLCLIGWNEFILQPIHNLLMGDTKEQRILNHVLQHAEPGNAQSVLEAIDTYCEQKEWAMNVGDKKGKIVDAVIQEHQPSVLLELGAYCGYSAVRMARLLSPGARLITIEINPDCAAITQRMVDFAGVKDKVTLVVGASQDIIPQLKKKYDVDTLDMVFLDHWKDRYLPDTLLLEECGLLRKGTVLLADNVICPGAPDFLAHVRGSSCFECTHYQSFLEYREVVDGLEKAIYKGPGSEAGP
# [10] = target: Guanidinoacetate N-methyltransferase (Homo sapiens) (UniProt Q14353); experiment: as above; settings: MTase-Glo luminescence, SAH detection, recombinant enzyme; at 57.3 µM (top of the series)
# [11] = target: Nicotinamide N-methyltransferase (Homo sapiens) (UniProt P40261); experiment: as above; settings: MTase-Glo luminescence, SAH detection, recombinant enzyme; measured here: NNMT max response; stronger effect = lower value
# Nicotinamide N-methyltransferase (Homo sapiens), sequence (P40261 whole entry, looked up): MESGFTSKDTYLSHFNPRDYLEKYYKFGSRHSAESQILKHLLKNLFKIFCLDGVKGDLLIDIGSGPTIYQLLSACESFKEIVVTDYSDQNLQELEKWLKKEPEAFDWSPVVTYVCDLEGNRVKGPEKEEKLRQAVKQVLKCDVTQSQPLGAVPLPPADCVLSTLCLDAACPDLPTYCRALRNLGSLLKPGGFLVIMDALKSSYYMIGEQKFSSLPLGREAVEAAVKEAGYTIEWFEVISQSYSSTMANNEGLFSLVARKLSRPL
# [12] = target: Phenylethanolamine N-methyltransferase (Homo sapiens) (UniProt P11086); experiment: as above; settings: MTase-Glo luminescence, SAH detection, recombinant enzyme; measured here: PNMT max response; stronger effect = lower value
# Phenylethanolamine N-methyltransferase (Homo sapiens), sequence (P11086 whole entry, looked up): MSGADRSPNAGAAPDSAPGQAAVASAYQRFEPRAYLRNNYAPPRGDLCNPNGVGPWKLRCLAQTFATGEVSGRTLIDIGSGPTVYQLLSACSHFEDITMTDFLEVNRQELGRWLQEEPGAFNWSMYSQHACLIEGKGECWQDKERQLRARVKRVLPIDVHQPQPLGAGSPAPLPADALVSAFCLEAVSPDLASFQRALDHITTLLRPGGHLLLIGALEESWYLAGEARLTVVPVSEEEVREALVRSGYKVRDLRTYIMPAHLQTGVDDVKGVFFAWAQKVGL
smiles,measurement,setting,value
CC[C@@H]([C@H](C)O)n1ncn(-c2ccc(N3CCN(c4ccc(OC[C@@H]5CO[C@@](Cn6cncn6)(c6ccc(F)cc6F)C5)cc4)CC3)cc2)c1=O,Potency,[1],inactive
same,Potency,[2],inactive
same,Potency,[3],inactive
CC(C)=CCNc1ncnc2c1ncn2[C@@H]1O[C@H](CO)[C@@H](O)[C@H]1O,Potency,[2],inactive
COC(=O)C1=CO[C@@H](O)[C@@H]2C(CO)=CC[C@H]12,outcome,[4],inactive
same,Potency,[2],inactive
same,Potency,[3],inactive
same,Potency,[5],inactive
same,Potency,[6],13.4 µM (active)
same,Potency,[7],inactive
same,outcome,[8],inactive
CCOC(=O)Cn1cccc1-c1nc(-c2ccc(OC)cc2)c(-c2ccc(OC)cc2)s1,activity,[9],-5.88%
same,"activity change, negative = inhibition",[10],-8.59%
same,activity,[11],-5.59%
same,activity,[12],-4.51%
same,Potency,[2],inactive
same,Potency,[3],inactive
same,Potency,[5],inactive
same,Potency,[6],inactive
same,Potency,[7],inactive
same,outcome,[8],inactive
COc1ccccc1N1CCN(CCN2C(=O)CC3(CCCC3)CC2=O)CC1,outcome,[4],inactive
same,Potency,[2],inactive
same,Potency,[3],inactive
same,Potency,[5],inactive
same,Potency,[6],inactive
same,Potency,[7],inactive
same,outcome,[8],inactive
Cn1cnc2c(NCc3ccccc3)nc(NCCO)nc21,outcome,[4],inactive
same,Potency,[2],inactive
same,Potency,[3],inactive
CC1(C)O[C@@H]2C[C@H]3[C@@H]4CCC5=CC(=O)C=C[C@]5(C)[C@@]4(F)[C@@H](O)C[C@]3(C)[C@]2(C(=O)CO)O1,Potency,[2],inactive
O=C1NC(c2cccc([N+](=O)[O-])c2)=CCN1c1ccccc1O,outcome,[4],inactive
same,Potency,[2],inactive
same,Potency,[3],inactive
same,Potency,[5],inactive
same,Potency,[7],inactive
CCN(CC)CCNC(=O)c1ccc(NS(C)(=O)=O)cc1,outcome,[4],inactive
same,Potency,[2],inactive
same,Potency,[3],inactive
Cc1cc(CCCOc2c(C)cc(-c3noc(C(F)(F)F)n3)cc2C)on1,Potency,[1],inactive
C[C@@H](O[C@H]1OCCN(Cc2n[nH]c(=O)[nH]2)[C@H]1c1ccc(F)cc1)c1cc(C(F)(F)F)cc(C(F)(F)F)c1,Potency,[1],inactive
same,Potency,[2],inactive
COc1c(C)c2c(c(O)c1C/C=C(\C)CCC(=O)OCCN1CCOCC1)C(=O)OC2,Potency,[1],inactive
same,Potency,[2],inactive
same,Potency,[3],inactive
N[C@@H](Cn1ccc(=O)c(O)c1)C(=O)O,outcome,[4],inactive
same,Potency,[2],inactive
same,Potency,[3],inactive
same,"activity change, negative = inhibition",[5],-9.21% [at 6.45 µM] (inactive)
same,"activity, negative = inhibition",[7],-6.53% [at 6.45 µM] (inactive)
same,redox activity (% of DA3003),[8],-4.94% [at 6.41 µM] (inactive)
O=C1NC(=O)/C(=C/c2ccc3c(c2)OC(F)(F)O3)S1,outcome,[4],inactive
same,Potency,[2],inactive
same,Potency,[3],inactive
same,Potency,[5],9.53 µM (active)
same,Potency,[6],inactive
same,Potency,[7],inactive
same,outcome,[8],inactive
CN(C)c1cc2c(Nc3ccc4c(cnn4Cc4ccccc4)c3)ncnc2cn1,activity,[9],5.63%
same,"activity change, negative = inhibition",[10],6.38%
same,activity,[11],-16.7%
same,activity,[12],-3.6%
same,outcome,[4],inactive
same,Potency,[2],inactive
same,Potency,[3],inactive
same,Potency,[5],inactive
same,Potency,[7],inactive
C1N2CN3CN1CN(C2)C3,Potency,[2],inactive
